Here are results for 18 molecules from PubChem BioAssay.

SMILES strings stand for the structures. Several values for one entry are separate records, joined by “and”; a condition that tells them apart may be missing. Identical values can stand only once. Activity calls are given as the source filed them. Unless noted, the rule behind the calls is not given here.

The nature of experiment [1]: compounds altering circadian rhythm period length – cell-based, LOPAC library, luminescence reporter (AID 2774).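 Note: values are relative to mean of DMSO wells on each plate.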 Particulars: circadian reporter cells, at 7 µM, actives lie on both sides.
In experiment [2] the test system is Hepatitis C virus NS3 helicase. The experiment can be described thus: blockers of NS3h binding to ssDNA – biochemical, fluorescence polarization, LOPAC1280 library, primary screen (AID 687035; in the data active = inhibition above about 37%). The following applies: Purified HCV NS3 helicase, Cy5-dT15 ssDNA binding fluorescence polarization; stronger effect = higher value; concentration not given here.
The nature of experiment [3]: compounds altering Cy5-DNA-NS3h complex signal – biochemical, LOPAC1280, artefact control for HCV NS3 helicase inhibitor project (AID 687037). Particulars: Cy5-DNA-NS3h complex fluorescence interference counterscreen. In general terms: A counterscreen serves to expose hits that act by an unwanted route or on another target.
In experiment [4] the test system is Aerobactin synthetase IucA (Klebsiella pneumoniae, hypervirulent). The experiment can be described thus: biochemical IucA inhibition screen of LOPAC library by absorbance (AID 1346212).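 Note: 100% = no compound wells and 0% = no enzyme wells.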 Particulars: IucA enzyme assay, absorbance (OD) readout; stronger effect = lower value;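 tested at 8 µM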.
Experiment [5] is described as follows: viability loss with induced miR-34 in A549 – imaging, A549 dox-inducible miR-34, nuclei and caspase counts, primary screen (AID 1347080;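 active = compounds whose cell count with miR-34 switched on is under 0.7 times the count with it off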). The following applies: A549 miR-34 inducible, Hoechst nuclei count, 48 h.
Experiment [6] can be described thus: blockers of cellular phospholipid synthesis – cell-based, LOPAC library, screen 4, primary screen (AID 1347384). The following applies: animal cells, phospholipid biosynthesis inhibition screen; at 10 µM.
Experiment [7] can be described thus: galactose survival enhancers in mitochondrial complex I cybrids – cell-based, galactose medium, ATP luminescence, primary screen (AID 1645843;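 active = z-score of at least 1.8 in each of two replicates, scored against plate mean and spread of sample wells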;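 note: positive z means more ATP and so rescue of galactose-driven cybrid death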). Particulars: complex I mutant cybrid cells, 72 h, stronger effect = higher value.
Experiment [8] in a line: compounds altering viability of human ES cells (AID 493140).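 Note: cells exposed to compounds for four days before counting.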 Particulars: human embryonic stem cell survival screen; stronger effect = higher value.
A short description of experiment [9]: P. berghei load reduction in hepatocytes – cell-based, HepG2, luciferase luminescence, HepG2 viability, primary screen (AID 624349; in the data active = parasite load remaining mostly below about 12%, no sharp cut-off; inactive = mostly above about 10%;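 note: 100% = mean of DMSO negative control wells on the same plate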). The following applies: P. berghei liver stage in HepG2, luciferase luminescence, concentration not given here; parasite load remaining: stronger effect = lower value; viability: measured here: HepG2 viability without parasites.
The mark [10] stands for this setting: measured here: relative caspase fold change +Dox/-Dox.
Where [11] appears, read: measured here: total cells with miR-34 induction, stronger effect = lower value.
[12] abbreviates: measured here: total cells without miR-34 induction.

As usually defined, the inhibition is the relative decrease from the control value, in per cent. A word on the remaining activity: it is the signal under treatment as a percentage of the control signal. Consider `CCCN1CCC[C@@H](c2cccc(O)c2)C1`, for which the period change in experiment [1] is 0.11 h (inactive). In addition, the inhibition in experiment [2] was -3% (inactive). Besides, the fluorescence ratio (interference) in [3] is 1 (inactive). In experiment [4], the remaining activity was 106% (inactive). For the same molecule, the fold change in [5] (stronger effect = lower value) was 0.956 (inactive); in [5] (setting [10]) it was 0.986. The cell count in [5] (setting [11]) was determined as 9850; in [5] (setting [12]) it was 10300. Moreover, the molecule was classed as inactive in experiment [6]. For the same molecule, the z-score in experiment [7] is 0.185 (inactive).

Consider `CCCN(CCC)[C@@H]1CCc2ccc(O)cc2C1`, for which, in experiment [1], the period change is 0.12 h (inactive). The inhibition in experiment [2] was 0% (inactive). For the same molecule, the fluorescence ratio (interference) in [3] is 1.1 (inactive). Further, the remaining activity in experiment [4] is 125% (inactive). Further, the fold change in [5] (stronger effect = lower value) was 0.992 (inactive); in experiment [5] (setting [10]), 1.38. Moreover, the figures for the cell count in [5] (setting [11]) and in experiment [5] (setting [12]) were 9820 and 9900, respectively. The molecule was called inactive in experiment [6]. Besides, in experiment [7], the z-score is -0.195 (inactive).

For `CC(=O)NBr`, the period change in experiment [1] is 0.03 h (inactive). Further, the inhibition in [2] is -1% (inactive). In experiment [3], the fluorescence ratio (interference) is 0.9 (inactive). The remaining activity in [4] was 100% (inactive). For the same molecule, the fold change in experiment [5] (stronger effect = lower value) is 1.03 (inactive); in experiment [5] (setting [10]), 2.31. The cell count in experiment [5] (setting [11]) stood at 10500; in experiment [5] (setting [12]), 10100. Further, in [6], the result was inactive. The z-score in experiment [7] was 0.61 (inactive).

With `NCC(O)c1cc(O)c(O)cc1F` (stereo not given), the period change in experiment [1] was -0.105 h (inactive). In experiment [2], the inhibition is 1% (inactive). Besides, the fluorescence ratio (interference) in experiment [3] is 0.9 (inactive). For the same molecule, the remaining activity in experiment [4] was 110% (inactive). For the same molecule, the fold change is 1.02 (inactive) in [5] (stronger effect = lower value) and 1.46 in [5] (setting [10]). Further, the values for the cell count in experiment [5] (setting [11]) and in experiment [5] (setting [12]) were 10300 and 10200, respectively. Also, in experiment [6], the result was inactive. Further, the z-score in experiment [7] is -1.47 (inactive).

`CC1Cc2cc3c(cc2C(c2ccc(N)cc2)=NN1)OCO3` (stereo not given): the period change in experiment [1] is 0.09 h (inactive). Moreover, the remaining activity in experiment [4] is 102% (inactive).

Regarding `C=CCN1CC[C@]23c4c5ccc(O)c4O[C@@H]2/C(=N/N=C2\CC[C@@]4(O)C6Cc7ccc(O)c8c7[C@@]4(CCN6CC=C)[C@@H]2O8)CC[C@@]3(O)C1C5`, in experiment [1], the period change was 0.015 h (inactive). Besides, the remaining activity in [4] was 108% (inactive).

On to `CCCN1CCC[C@@H](c2cccc(C#N)c2)C1`, for which, in [1], the period change is -0.025 h (inactive). The remaining activity in experiment [4] is 122% (inactive).

Consider `COc1ccc2c3c1O[C@H]1C(=O)CC[C@@]4(O)C(C2)N(CC2CC2)CCC314` (stereo not given in full), for which the period change in experiment [1] was -0.115 h (inactive). In addition, the remaining activity in experiment [4] is 120% (inactive).

As for `Nc1ncnc2c1ncn2[C@@H]1O[C@H](COP(=O)(O)CP(=O)(O)OP(=O)(O)O)[C@H](O)C1O` (stereo not given in full), the period change in [1] is 0.01 h (inactive). The inhibition in experiment [2] was -1% (inactive). Also, in experiment [3], the fluorescence ratio (interference) is 1 (inactive). Moreover, in experiment [4], the remaining activity was 111% (inactive). The fold change in [5] (stronger effect = lower value) was 1.06 (inactive); in [5] (setting [10]), 0.784. Moreover, the cell count in [5] (setting [11]) stood at 11200; in experiment [5] (setting [12]), 10600. In [7], the z-score is 2.36 (active).

Turning to `COc1cc(C=C(C#N)C#N)cc(O)c1O`, the period change in experiment [1] was -0.12 h (inactive). For the same molecule, the remaining activity in [4] is 117% (inactive).

In the case of `CC(C)[C@H]1CN[C@H](C(=O)O)[C@H]1CC(=O)O`, in [2], the inhibition is 1% (inactive). Further, in experiment [3], the fluorescence ratio (interference) is 1 (inactive). Moreover, in [4], the remaining activity was 93.8% (inactive). Besides, the fold change in experiment [5] (stronger effect = lower value) is 0.952 (inactive); in [5] (setting [10]), 0.99. Besides, the cell count came to 9550 in experiment [5] (setting [11]) and 10000 in experiment [5] (setting [12]). In addition, the call in experiment [6] was inactive. Further, in experiment [7], the z-score was 0.11 (inactive).

Take `N#CC(C#N)=Cc1cc(O)c(O)c(O)c1`: the period change in [1] is -0.035 h (inactive). For the same molecule, the survival in [8] was 61.5 (inactive). In addition, the remaining activity in [4] is 109% (inactive).

`O=P(O)(O)C(Cl)(Cl)P(=O)(O)O`: in [1], the period change is -0.115 h (inactive). For the same molecule, the inhibition in [2] is -2% (inactive). In addition, in experiment [3], the fluorescence ratio (interference) is 1 (inactive). In addition, the remaining activity in experiment [4] was 94.8% (inactive). Also, the fold change in experiment [5] (stronger effect = lower value) was 0.966 (inactive) and 0.892 (inactive); in experiment [5] (setting [10]) it was 1.44 and 0.98. In addition, the cell count in [5] (setting [11]) was 9450 and 9630; in [5] (setting [12]), 9790 and 10800. In addition, the z-score in experiment [7] was 1.8 (inactive) and 0.645 (inactive).

With `COc1ccc2c(c1)[C@@]13CCCC[C@H]1[C@@H](C2)NCC3`, the period change in experiment [1] was -0.085 h (inactive). In addition, the inhibition in experiment [2] is -5% (inactive). The fluorescence ratio (interference) in experiment [3] is 1 (inactive). Further, the remaining activity in [4] was 108% (inactive).

Consider `c1ccc(C2(c3ccccc3)CC2C2=NCCN2)cc1` (stereo not given), for which the inhibition in experiment [2] was -3% (inactive). The fluorescence ratio (interference) in [3] was 0.9 (inactive). Besides, in experiment [4], the remaining activity was 115% (inactive). Moreover, the fold change was 1.07 (inactive) in experiment [5] (stronger effect = lower value, cell number ratio, induced over uninduced) and 1.35 in [5] (setting [10]). In addition, the cell count in experiment [5] (setting [11]) is 11300; in experiment [5] (setting [12]) it was 10600. For the same molecule, the molecule was classed as inactive in [6]. In experiment [7], the z-score is 0.18 (inactive).

In the case of `CC(=O)OCC1=C(C(=O)[O-])N2C(=O)[C@@H](NC(=O)CCC[C@@H](N)C(=O)[O-])[C@H]2SC1.[Zn+2]`, in [1], the period change was -0.01 h (inactive). The inhibition in experiment [2] was 0% (inactive). Also, in experiment [3], the fluorescence ratio (interference) is 0.9 (inactive). The remaining activity in experiment [4] was 102% (inactive). Besides, the fold change in [5] (stronger effect = lower value) is 1.04 (inactive); in experiment [5] (setting [10]), 1.44. Besides, the values for the cell count in experiment [5] (setting [11]) and in experiment [5] (setting [12]) were 10400 and 10000, respectively. Further, in experiment [7], the z-score is -0.275 (inactive).

As a reminder, the viability is a read-out of living cells in per cent, often relative to untreated cells. With `O=[N+]([O-])/C=C/c1ccc2c(c1)OCO2`, the parasite load remaining in experiment [9] is 42.5% (inactive). For the same molecule, the viability in experiment [9] stood at 65.7%. Besides, the inhibition in experiment [2] is -1% (inactive). Further, the fluorescence ratio (interference) in experiment [3] is 1 (inactive). Besides, the remaining activity in experiment [4] was 107% (inactive). The values for the fold change in experiment [5] (stronger effect = lower value) and in experiment [5] (setting [10]) were 1.45 (inactive) and 0.546, respectively. The cell count in experiment [5] (setting [11]) turned out to be 2000; in experiment [5] (setting [12]), 1380. Besides, the result in [6] was inactive. Besides, the z-score in experiment [7] was -0.995 (inactive).

For the molecule `CCc1c(C(=O)OC)ncc2[nH]c3cc(OC)c(OC)cc3c12`, the period change in experiment [1] is 0.185 h (inactive). Moreover, in experiment [4], the remaining activity was 93% (inactive).
